What was measured:
Experiment in all cases: log2 ratio of Biotin-Ahx-Ub-VS probe labelling (fragment/DMSO); higher = less target engagement (more negative = stronger competition), active = hit call of the paper (q ≤ 0.05, log2 ratio ≤ -1)
Settings in all cases: compound concentration: 200 uM; treatment time: 3 h
ALG13 = target: T1, ALG13 (UniProt Q9NP73)
T1 sequence (whole entry): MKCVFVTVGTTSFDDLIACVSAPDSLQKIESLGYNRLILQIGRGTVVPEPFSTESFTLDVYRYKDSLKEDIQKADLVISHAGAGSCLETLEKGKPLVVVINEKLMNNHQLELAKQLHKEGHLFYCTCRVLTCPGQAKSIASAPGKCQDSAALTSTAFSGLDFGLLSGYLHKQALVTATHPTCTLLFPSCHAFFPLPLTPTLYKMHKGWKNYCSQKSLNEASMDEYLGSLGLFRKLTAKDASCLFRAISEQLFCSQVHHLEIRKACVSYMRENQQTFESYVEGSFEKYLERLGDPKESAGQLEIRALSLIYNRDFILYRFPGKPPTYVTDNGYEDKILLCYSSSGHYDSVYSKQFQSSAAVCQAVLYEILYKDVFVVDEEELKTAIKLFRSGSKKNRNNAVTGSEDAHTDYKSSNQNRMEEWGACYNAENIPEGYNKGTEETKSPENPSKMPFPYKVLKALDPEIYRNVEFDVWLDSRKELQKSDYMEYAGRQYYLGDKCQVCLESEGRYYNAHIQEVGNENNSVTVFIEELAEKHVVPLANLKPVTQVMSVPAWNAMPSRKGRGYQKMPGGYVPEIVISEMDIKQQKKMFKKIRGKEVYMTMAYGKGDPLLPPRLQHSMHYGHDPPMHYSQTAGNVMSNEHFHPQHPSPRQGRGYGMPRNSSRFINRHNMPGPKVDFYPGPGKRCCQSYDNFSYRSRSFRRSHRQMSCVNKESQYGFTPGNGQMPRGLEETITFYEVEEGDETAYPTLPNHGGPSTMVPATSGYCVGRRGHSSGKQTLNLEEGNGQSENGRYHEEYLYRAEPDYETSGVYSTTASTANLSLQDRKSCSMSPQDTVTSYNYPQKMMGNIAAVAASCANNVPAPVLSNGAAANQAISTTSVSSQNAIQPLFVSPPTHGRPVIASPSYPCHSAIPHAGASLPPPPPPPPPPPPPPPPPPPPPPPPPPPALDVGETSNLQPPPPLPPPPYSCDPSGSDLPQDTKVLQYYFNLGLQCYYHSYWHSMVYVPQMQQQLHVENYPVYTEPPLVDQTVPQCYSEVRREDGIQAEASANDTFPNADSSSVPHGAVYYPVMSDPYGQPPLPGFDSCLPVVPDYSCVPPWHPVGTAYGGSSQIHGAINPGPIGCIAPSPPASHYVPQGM
Method in brief: (§1)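 Labelling with Biotin-Ahx-Ub-VS (0.5 µM final, 1 h) followed a 3 h triplicate treatment of HEK293T lysate (495 µg per sample, Tris/CHAPS/IGEPAL buffer with protease inhibitors) with fragment at 200 µM or vehicle. Labelled DUBs were NeutrAvidin-enriched, digested with LysC and trypsin, and run by diaPASEF LC-MS/MS. The values, average log2 fragment/vehicle ratios by unpaired t-test, come from global-median-normalised Spectronaut label-free quantities. Proteins with ≥2 unique peptides were used.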

ATXN3 = ATXN3 (UniProt P54252)
Method in brief: as §1

BAP1 = target: T2, BAP1 (UniProt Q92560)
T2 sequence (whole entry): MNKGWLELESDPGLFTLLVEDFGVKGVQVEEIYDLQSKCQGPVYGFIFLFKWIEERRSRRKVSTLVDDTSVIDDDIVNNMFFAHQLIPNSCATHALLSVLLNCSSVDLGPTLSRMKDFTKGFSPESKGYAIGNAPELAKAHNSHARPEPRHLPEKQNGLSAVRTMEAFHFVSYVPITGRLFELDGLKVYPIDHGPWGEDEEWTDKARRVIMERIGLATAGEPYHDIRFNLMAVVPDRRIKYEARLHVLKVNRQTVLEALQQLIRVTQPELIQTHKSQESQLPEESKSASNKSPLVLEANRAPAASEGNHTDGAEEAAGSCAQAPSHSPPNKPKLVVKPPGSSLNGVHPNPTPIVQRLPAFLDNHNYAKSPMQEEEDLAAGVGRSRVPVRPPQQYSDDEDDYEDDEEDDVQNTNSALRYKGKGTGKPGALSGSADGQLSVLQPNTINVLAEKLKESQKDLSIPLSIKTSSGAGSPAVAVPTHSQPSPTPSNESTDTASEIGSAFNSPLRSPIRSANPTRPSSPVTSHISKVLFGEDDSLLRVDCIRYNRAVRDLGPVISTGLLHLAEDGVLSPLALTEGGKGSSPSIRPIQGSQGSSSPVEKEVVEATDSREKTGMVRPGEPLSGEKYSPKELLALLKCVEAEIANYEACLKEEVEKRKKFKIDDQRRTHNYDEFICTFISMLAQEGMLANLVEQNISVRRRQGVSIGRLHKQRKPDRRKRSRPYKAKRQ
Method in brief: as §1

EIF3F = EIF3F (UniProt O00303)
Method in brief: as §1

EIF3H = EIF3H (UniProt O15372)
Method in brief: as §1

FAM105A = target: T3, FAM105A (UniProt Q9NUU6)
T3 sequence (whole entry): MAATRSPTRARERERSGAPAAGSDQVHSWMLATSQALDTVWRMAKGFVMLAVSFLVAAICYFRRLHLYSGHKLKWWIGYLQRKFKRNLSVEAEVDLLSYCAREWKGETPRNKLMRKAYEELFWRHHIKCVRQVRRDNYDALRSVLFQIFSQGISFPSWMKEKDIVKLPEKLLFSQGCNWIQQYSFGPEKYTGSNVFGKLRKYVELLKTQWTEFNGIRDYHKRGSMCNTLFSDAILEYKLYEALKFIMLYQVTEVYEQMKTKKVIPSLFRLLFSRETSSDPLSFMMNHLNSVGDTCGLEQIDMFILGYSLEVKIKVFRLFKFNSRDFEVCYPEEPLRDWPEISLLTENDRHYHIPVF
Method in brief: as §1

OTUB1 = OTUB1 (UniProt Q96FW1)
Method in brief: as §1

OTUD4 = target: T4, OTUD4 (UniProt Q01804)
T4 sequence (whole entry): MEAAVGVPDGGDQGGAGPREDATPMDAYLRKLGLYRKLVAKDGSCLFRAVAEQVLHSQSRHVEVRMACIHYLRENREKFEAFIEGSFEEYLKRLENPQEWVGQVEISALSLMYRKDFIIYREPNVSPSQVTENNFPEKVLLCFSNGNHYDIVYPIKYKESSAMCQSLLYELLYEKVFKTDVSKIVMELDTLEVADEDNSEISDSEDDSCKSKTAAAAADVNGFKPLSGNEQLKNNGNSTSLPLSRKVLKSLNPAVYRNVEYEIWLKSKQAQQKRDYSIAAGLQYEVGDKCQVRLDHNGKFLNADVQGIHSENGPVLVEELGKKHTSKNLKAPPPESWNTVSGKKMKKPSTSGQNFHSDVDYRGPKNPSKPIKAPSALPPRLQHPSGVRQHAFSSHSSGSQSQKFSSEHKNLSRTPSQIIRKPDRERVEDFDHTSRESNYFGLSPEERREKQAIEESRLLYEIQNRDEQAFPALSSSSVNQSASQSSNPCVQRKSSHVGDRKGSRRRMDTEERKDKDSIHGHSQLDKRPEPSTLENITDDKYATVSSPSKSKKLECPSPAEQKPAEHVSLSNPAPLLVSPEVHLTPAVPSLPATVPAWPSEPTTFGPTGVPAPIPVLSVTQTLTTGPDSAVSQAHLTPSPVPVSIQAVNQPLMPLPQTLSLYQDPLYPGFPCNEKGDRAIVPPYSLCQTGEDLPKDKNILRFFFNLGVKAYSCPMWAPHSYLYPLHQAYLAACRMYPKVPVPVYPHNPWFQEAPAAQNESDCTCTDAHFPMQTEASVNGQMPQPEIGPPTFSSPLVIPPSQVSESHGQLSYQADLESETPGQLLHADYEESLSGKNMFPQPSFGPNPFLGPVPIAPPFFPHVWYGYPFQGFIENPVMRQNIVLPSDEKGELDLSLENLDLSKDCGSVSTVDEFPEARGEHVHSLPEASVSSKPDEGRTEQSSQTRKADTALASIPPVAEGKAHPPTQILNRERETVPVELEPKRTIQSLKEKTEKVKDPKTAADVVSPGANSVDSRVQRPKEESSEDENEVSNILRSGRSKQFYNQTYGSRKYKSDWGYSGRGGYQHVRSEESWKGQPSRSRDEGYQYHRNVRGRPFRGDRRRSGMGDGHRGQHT
Method in brief: as §1

OTUD5 = target: T5, OTUD5 (UniProt Q96G74)
T5 sequence (whole entry): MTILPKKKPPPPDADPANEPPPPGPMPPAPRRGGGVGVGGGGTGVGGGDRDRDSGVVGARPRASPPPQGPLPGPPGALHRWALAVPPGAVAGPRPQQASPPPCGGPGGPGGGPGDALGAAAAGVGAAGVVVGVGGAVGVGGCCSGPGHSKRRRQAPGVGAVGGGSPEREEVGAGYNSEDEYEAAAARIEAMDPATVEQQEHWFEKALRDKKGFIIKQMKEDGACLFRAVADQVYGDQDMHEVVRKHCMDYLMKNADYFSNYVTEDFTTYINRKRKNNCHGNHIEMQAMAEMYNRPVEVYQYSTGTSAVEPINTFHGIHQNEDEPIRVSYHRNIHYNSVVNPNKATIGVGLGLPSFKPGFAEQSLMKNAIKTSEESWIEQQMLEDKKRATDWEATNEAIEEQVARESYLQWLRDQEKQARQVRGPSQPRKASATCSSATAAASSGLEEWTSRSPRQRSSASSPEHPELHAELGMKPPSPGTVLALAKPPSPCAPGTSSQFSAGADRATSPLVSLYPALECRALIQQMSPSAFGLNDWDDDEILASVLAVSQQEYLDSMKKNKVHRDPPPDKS
Method in brief: as §1

Measured: log2 ratio of Biotin-Ahx-Ub-VS probe labelling

OTUB1, sequence (Q96FW1 whole entry): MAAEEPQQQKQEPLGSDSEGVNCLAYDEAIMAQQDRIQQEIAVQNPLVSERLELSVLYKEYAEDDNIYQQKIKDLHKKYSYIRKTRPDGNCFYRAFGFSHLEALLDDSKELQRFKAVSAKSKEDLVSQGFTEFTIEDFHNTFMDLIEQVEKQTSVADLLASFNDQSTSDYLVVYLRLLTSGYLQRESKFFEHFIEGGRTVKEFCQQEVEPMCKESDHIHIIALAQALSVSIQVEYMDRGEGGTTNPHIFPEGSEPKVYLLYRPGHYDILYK
EIF3H, sequence (O15372 whole entry): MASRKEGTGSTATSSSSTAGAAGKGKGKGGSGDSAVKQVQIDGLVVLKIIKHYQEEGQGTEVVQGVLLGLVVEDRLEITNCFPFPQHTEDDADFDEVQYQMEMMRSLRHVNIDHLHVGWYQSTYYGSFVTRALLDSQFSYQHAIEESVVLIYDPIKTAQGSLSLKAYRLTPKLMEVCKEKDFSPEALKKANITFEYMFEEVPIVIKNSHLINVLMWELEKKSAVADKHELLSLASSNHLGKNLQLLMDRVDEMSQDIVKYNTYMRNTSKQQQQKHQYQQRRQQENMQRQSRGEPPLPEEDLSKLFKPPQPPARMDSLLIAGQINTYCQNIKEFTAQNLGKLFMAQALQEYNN
EIF3F, sequence (O00303 whole entry): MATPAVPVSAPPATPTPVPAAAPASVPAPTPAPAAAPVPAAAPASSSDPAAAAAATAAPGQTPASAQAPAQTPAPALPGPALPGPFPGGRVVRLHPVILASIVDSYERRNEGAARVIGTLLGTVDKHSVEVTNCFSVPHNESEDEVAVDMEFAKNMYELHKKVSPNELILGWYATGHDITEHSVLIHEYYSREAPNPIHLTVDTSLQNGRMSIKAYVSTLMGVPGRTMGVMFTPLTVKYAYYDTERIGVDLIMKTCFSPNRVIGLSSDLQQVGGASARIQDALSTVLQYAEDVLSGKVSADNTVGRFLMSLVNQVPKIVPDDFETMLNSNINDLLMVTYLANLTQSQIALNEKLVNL
ATXN3, sequence (P54252 whole entry): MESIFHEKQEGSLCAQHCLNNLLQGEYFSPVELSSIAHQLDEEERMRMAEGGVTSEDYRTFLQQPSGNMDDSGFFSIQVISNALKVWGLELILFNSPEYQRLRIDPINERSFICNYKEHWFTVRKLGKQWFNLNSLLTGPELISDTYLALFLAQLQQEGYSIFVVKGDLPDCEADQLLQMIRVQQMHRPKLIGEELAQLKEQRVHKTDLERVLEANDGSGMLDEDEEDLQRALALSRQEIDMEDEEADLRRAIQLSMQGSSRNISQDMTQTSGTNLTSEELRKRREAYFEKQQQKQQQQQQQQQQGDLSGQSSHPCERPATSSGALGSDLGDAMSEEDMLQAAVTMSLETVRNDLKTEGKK

Cc1cccc(NC(=O)[C@@H]2CCCN2C(=O)CCl)n1
inactive: ALG13 0.103 | ATXN3 -0.532 | BAP1 -0.719 | EIF3F -0.372 | EIF3H 0.0856 | FAM105A 0.18 | OTUB1 -0.512 | OTUD4 -0.432 | OTUD5 -0.514

From the supplement of paper PMC11732987, “Enantioselective OTUD7B fragment discovery through chemoproteomics screening and high-throughput optimisation” (Communications Chemistry, 2025)
